The subject of the test is HL-60(TB) leukemia. Briefly: NCI-60 one-dose screen, 48 h (100 = growth as untreated, 0 = no growth, -100 = all killed). Conditions: 10 µM unless noted.

The panel holds about 83,000 compounds, 20% with a hit somewhere; the sample as a whole holds those more often.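 Compound tested at a single concentration for 48 hours in 96-well plates; a percent growth value below 10 was scored as active.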 Values without a mark were called inactive. Active and inactive are the calls of the source.

Take `CCOC(=O)C(=Cc1cccc(C#N)c1)C(=O)OCC`: the growth was 27.9%.
The result for `COC(=O)c1cc2oc(/C=N\NC(=O)c3cc4oc(C)c(C)c4[nH]3)cc2[nH]1` reads 103%.
For the compound `O=C1/C(=C/c2ccccc2F)CNC/C1=C\c1ccccc1F`, the growth is -42.9% (active).
Next, `O=C(Nc1ccc(Cl)c([N+](=O)[O-])c1)Nc1nc2ccccc2s1`: 91.3%; `N#CC1=C(N)Oc2c(sc3c(Br)cccc23)C1c1ccccn1` (stereo not given): 7.5% (active); `Cc1ccc(NC(=O)c2sc3nc(C)c(C(=O)c4ccccc4)cc3c2N)cc1`: 84.2%.
The result for `CC[C@@]1(OC(=O)CN(C)C)C(=O)OCc2c1cc1n(c2=O)Cc2cc3c(N)cccc3nc2-1` reads -2.25% (active).
`OCCN1CCCCCCC1`: the growth is 102%.
The result for `CSc1nc2ncnc(SC)c2[nH]1` reads 118%; that for `COC(=O)C1=C(C)NC(C)=C(C(=O)OC)C(N2C(=O)CCC2=O)C1` (stereo not given), 90.8%.
The result for `Cc1cn(C)cn1` reads 116%; that for `Cc1nc(Sc2nc3ccc([N+](=O)[O-])cc3s2)sc1C`, -41.7% (active).
The result for `Cc1ccc(OCCn2c(C)nn(-c3ccc(Cl)cc3)c2=O)cc1` reads 114%; that for `CCCCOCC(=O)NC(NP(=O)(N(C)C)N(C)C)C(Cl)(Cl)Cl` (stereo not given), 100%; that for `Cc1cc(Nc2cc(N3CCN(C)CC3)nc(/C=C/c3ccccc3)n2)n[nH]1`, -29.7% (active).
For the compound `FC(F)(F)c1cccc(-n2nnc3cnc(Nc4ccc(N5CCCCC5)cc4)nc32)c1`, the growth was 103%.
Next, `CCCCOc1nc2c(C)cccc2cc1C1CNC(=O)c2ccccc2N1` (stereo not given): 26.2%; `COc1ccc(NC(=O)c2nc(-c3cc(OC)c(OC)c(OC)c3)n(-c3cccc4ccccc34)n2)cc1OC`: 10%.
The result for `COc1cc(NC(C)CN(CC(C)C)C(C)C)c2ncccc2c1` (stereo not given) reads 101%.
The result for `NC(=O)CSc1nc(-c2ccc(F)cc2)cc(-c2ccco2)n1` reads 108%.
On to `CCOc1cc2c(Cl)ncnc2c(OCC)c1OCC`, for which the growth was -16.4% (active).
The result for `COc1cc(-c2nn(-c3ccc(NC(=O)Nc4ccc(Cl)c(Cl)c4)cc3)cc2-c2ccncc2)ccc1Cl` reads 4.29% (active); that for `COC(=O)c1cc2c(=O)[nH]cc3c2c(n1)CCC3`, 74.6%.
Consider `CC(=O)O[C@@H]1CC2C(C)(C)CCCC2(C)C2=C1C(=O)C(C(C)C)=CC2=O` (stereo not given in full), for which the growth is 1.18% (active).
The result for `O=C(Nc1ccc(-n2cc(-c3ccncc3)c(-c3ccc(Cl)c(O)c3)n2)cc1)c1ccc(Cl)c(Cl)c1` reads -27% (active).
The result for `Clc1ccc([I+]c2ccc(Cl)cc2Cl)c(Cl)c1` reads -38.3% (active).
The result for `CC1(C)N=C(N)N=C(N)N1c1ccc(Cl)cc1` reads 51.6%.
As for `C=C1CC[C@@H]2[C@](C)(COC(C)=O)[C@H](OC(C)=O)CC[C@@]2(C)[C@@H]1CC(Nc1ccc(S(=O)(=O)Nc2ccc(Cl)nn2)cc1)C1=CCOC1=O` (stereo not given in full), the growth was -17.5% (active).
The result for `COc1ccc2nc(-c3ccc(-c4noc(-c5cc(OC)c(OC)c(OC)c5)n4)cc3)[nH]c2c1` reads 74.4%; that for `O=C(/C=C/c1ccc(Cl)cc1)c1ccc(NC(=O)N2CCN(c3cc4c(cc3F)c(=O)c(C(=O)O)cn4C3CC3)CC2)cc1`, 94.2%; that for `COc1cc(NC(=O)SC2=NCCS2)cc(OC)c1`, 90.5%.
Next, `O=c1c2ccccc2oc2ccc(OCCCCCCN3CCCCCC3)cc12`: -47.9% (active).
Next, `CN(C)c1ccc(/C=N/NC(=O)CSc2nc3sc4c(c3c(=O)n2-c2ccccc2)CCCCC4)cc1`: 86.8%; `COc1ccc(C2CC(c3cc(OC)c(OC)c(OC)c3)=NN2c2ccc(S(N)(=O)=O)cc2)cc1` (stereo not given): 2.23% (active).
`Nc1ncnc2c1c(-c1cccc(OCc3ccccc3)c1)cn2C1CC(CN2CCC2)C1` (stereo not given): the growth was -51.5% (active).

The values are drawn from PubChem BioAssay (NCI).
